The other results are listed elsewhere or left out. No count for the full screen is at hand.
Target: furin, P09958
Test: furin cleavage Z-score vs untreated control; higher = more cleavage, active = 3.5 or more, inactive = 1 or less, 8 variable residues between constant flanks
Method in brief: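 Furin cleavage was scored on 8-mer peptides joined to a cDNA oligonucleotide and bound to magnetic beads at the N-terminus. Digestion with purified furin (1:10 enzyme:substrate, 0.01 ml, 50 mM HEPES pH 7.5, CaCl2, NaCl) lasted 7.5, 15 or 30 min. Freed DNA was tagged with adapters by PCR, sequenced and counted; the cleavage Z-score is the lowess-adjusted log count versus furin-free reactions, scaled by median absolute deviation.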

Chain of furin, P09958 (P09958 whole entry): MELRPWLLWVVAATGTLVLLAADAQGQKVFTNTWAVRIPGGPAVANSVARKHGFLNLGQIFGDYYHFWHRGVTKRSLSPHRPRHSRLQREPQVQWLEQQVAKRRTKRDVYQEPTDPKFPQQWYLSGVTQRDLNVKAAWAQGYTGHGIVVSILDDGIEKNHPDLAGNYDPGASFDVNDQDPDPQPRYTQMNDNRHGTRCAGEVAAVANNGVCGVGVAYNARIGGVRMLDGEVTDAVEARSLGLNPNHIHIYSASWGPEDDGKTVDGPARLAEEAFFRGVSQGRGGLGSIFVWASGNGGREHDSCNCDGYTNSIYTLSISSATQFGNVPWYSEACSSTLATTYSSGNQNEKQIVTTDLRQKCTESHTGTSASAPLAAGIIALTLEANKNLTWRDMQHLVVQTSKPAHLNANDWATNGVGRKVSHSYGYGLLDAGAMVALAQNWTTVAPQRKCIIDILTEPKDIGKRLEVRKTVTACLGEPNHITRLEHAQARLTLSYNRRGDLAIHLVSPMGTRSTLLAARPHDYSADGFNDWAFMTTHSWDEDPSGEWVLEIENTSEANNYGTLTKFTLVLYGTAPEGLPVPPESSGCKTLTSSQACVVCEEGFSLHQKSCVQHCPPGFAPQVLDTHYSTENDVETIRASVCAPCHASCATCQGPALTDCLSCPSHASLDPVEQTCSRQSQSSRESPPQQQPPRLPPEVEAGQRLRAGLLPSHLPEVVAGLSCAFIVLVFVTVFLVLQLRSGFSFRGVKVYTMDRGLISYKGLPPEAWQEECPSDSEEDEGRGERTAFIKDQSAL

| Sequence | furin cleavage Z-score (7.5 min) | furin cleavage Z-score (15 min) | furin cleavage Z-score (30 min) |
| --- | --- | --- | --- |
| CAREFRIIFDAGNASASA [FS-2002] | -0.0827 (inactive) | -0.962 (inactive) | -0.343 (inactive) |
| CAPCEPEPDVAGNASASA [HC1241] | -0.464 (inactive) | 0.432 (inactive) | -0.805 (inactive) |
| CATTPVSGSWAGNASASA [HC43] | -0.371 (inactive) | 0.0296 (inactive) | 0.074 (inactive) |
| CAEVETSTWVAGNASASA [HC2192] | -0.139 (inactive) | -0.872 (inactive) | -0.676 (inactive) |
| CAEVVVSTWVAGNASASA [HC123] | 0.0781 (inactive) | -2.67 (inactive) | -0.513 (inactive) |
| CAVALRRRRHAGNASASA [FS-1577] | 11.1 (active) | 12.6 (active) | 9.5 (active) |
| CAVILLMCAVAGNASASA [HC597] | -0.0828 (inactive) | -1.86 (inactive) | -1.55 (inactive) |
| CAYMNRRRRHAGNASASA [FS-320] | 5.9 (active) | 7.94 (active) | 6.26 (active) |
| CAPISRRRRHAGNASASA [FS-69] | 10.5 (active) | 12.1 (active) | 10.2 (active) |
| CAETMRRRRHAGNASASA [FS-928] | 10.4 (active) | 11.7 (active) | 10 (active) |
| CAELITSCSSAGNASASA [HC1551] | -0.448 (inactive) | 0.888 (inactive) | -0.654 (inactive) |
| CACRASGVLTAGNASASA [HC1510] | -0.191 (inactive) | -0.919 (inactive) | -0.424 (inactive) |
| CAPVVTSTWVAGNASASA [HC2159] | 0.805 (inactive) | 0.48 (inactive) | 0.275 (inactive) |
| CAEVFCVQPEAGNASASA [HC1442] | -0.865 (inactive) | -0.957 (inactive) | -0.965 (inactive) |
| CAMKIRRRRHAGNASASA [FS-275] | 6.27 (active) | 6.38 (active) | 5.11 (active) |
| CAMMSRIFRHAGNASASA [FS-1236] | -0.468 (inactive) | -0.194 (inactive) | 1.99 |
| CAVACCSMSYAGNASASA [HC2003] | -0.939 (inactive) | 1.22 | 0.305 (inactive) |
| CARMKRYILHAGNASASA [FS-2222] | 2.82 | 6.82 (active) | 8.57 (active) |
| CARMKREITTAGNASASA [FS-2047] | 9.07 (active) | 9.89 (active) | 7.88 (active) |
| CARKKKEEEMAGNASASA [FS-2264] | -1.03 (inactive) | -1.15 (inactive) | -0.39 (inactive) |
| CARMKREDLNAGNASASA [FS-2718] | 11.1 (active) | 11.1 (active) | 9.09 (active) |
| CAEAADAILHAGNASASA [HC268] | 1.3 | -1.15 (inactive) | 0.548 (inactive) |
| CARMKRVWDRAGNASASA [FS-2722] | 2.92 | -0.324 (inactive) | 0.97 (inactive) |
| CARMKRILQRAGNASASA [FS-2720] | 0.0731 (inactive) | 1.31 | 0.696 (inactive) |

| Sequence | furin cleavage Z-score (7.5 min) | furin cleavage Z-score (15 min) | furin cleavage Z-score (30 min) |
| --- | --- | --- | --- |
| CARMKRESLMAGNASASA [FS-3228] | 9.24 (active) | 10.5 (active) | 11.4 (active) |
| CATTPCTGSWAGNASASA [HC76] | 0.592 (inactive) | 0.698 (inactive) | 0.31 (inactive) |
| CAKQKALGLLAGNASASA [HC1025] | -0.454 (inactive) | 1.56 | 0.147 (inactive) |
| CALLLAAGVGAGNASASA [HC1659] | -1.34 (inactive) | -0.972 (inactive) | 0.0513 (inactive) |
| CADREVVTSTAGNASASA [HC2293] | 0.73 (inactive) | -0.878 (inactive) | 0.0278 (inactive) |
| CANVDQDLVGAGNASASA [HC712] | -0.364 (inactive) | -0.928 (inactive) | 0.183 (inactive) |
| CARHRARSVRAGNASASA [HC1621] | 5.03 (active) | 5.34 (active) | 5.83 (active) |
| CARALAHGVRAGNASASA [HC235] | -1.61 (inactive) | -0.489 (inactive) | -0.193 (inactive) |
| CARHRRTPDRAGNASASA [FS-2555] | 3.94 (active) | 6.66 (active) | 4.45 (active) |
| CARHRRQIDRAGNASASA [FU5] | 8.52 (active) | 9.09 (active) | 7.54 (active) |
| CACSQHLPYIAGNASASA [HC1016] | -1.19 (inactive) | -4.19 (inactive) | -2.45 (inactive) |
| CAGPLLCPAGAGNASASA [HC744] | -0.656 (inactive) | -1.61 (inactive) | -1.61 (inactive) |
| CATTPCSAHLAGNASASA [HC2478] | 0.336 (inactive) | 0.111 (inactive) | -0.164 (inactive) |
| CAVVCCSESYAGNASASA [HC2052] | -0.759 (inactive) | -0.905 (inactive) | -0.208 (inactive) |
| CAQRRRSIRDAGNASASA [FS-287] | 14.8 (active) | 16.3 (active) | 11.3 (active) |
| CAIPCRSIRDAGNASASA [FS-668] | 4.89 (active) | 6.2 (active) | 5.07 (active) |
| CAQRRRPTRPAGNASASA [FS-371] | -1.13 (inactive) | 0.703 (inactive) | -0.42 (inactive) |
| CASTTCSAHLAGNASASA [HC2518] | -0.961 (inactive) | -1.68 (inactive) | -0.439 (inactive) |
| CAGESRSRRRAGNASASA [FS-329] | 2.73 | 3.06 | 3.66 (active) |
| CAKTSRSRRRAGNASASA [FS-1225] | 5.45 (active) | 6.99 (active) | 6.15 (active) |
| CARVKRSRRRAGNASASA [FS-2839] | 10.1 (active) | 10.8 (active) | 9.23 (active) |
| CADPSRSRRRAGNASASA [FS-1448] | 0.778 (inactive) | 3.15 | 3.47 |
| CAKTSERSQPAGNASASA [HC186] | 2.56 | -0.461 (inactive) | 0.776 (inactive) |

From the supplement of paper PMC3545927
